# According to PubChem BioAssay (NCATS):
# Results filed as inconclusive are left out. Entries that show only a call come without a potency. The source made the active and inactive calls. Calls come from the whole dose curve; as a rule, active = well fitted inhibition curve with a large enough effect; inconclusive = small, poorly fitted or top-dose-only effect; inactive = flat fitted curve, though single readings scatter.
# Tested on: JCK
# Assay: qHTS profiling for inhibitors of Plasmodium falciparum proliferation (AID 504749); note: nearly all actives have a fitted effect of over 60% in size
# Conditions: P. falciparum in erythrocytes, SYBR Green DNA, 72 h; series mostly up to 28.7 µM
# How it was run: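 Each compound contacts P. falciparum-infected red blood cells for 72 h at 37 C; lysis buffer (Tris, EDTA, saponin, Triton X, SYBR Green I) is added and fluorescence measured next morning; values normalized to controls.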
# Potency is the fitted concentration of half-maximal effect.
row,Structure (SMILES),Potency
1,COc1ccc(OC)c(C(O)C(C)N)c1 (stereo unspecified),inactive
2,CCON=O,inactive
3,COC([CH2][Hg])CNC(=O)c1ccccc1OCC(=O)O (stereo unspecified),inactive
4,CC(C)(O)C1C2OC(=O)C1C1(O)CC3OC34C(=O)OC2C14C (stereo unspecified),inactive
5,C[CH2][Hg][S]c1ccccc1C(=O)O,10 µM (active)
6,O=C1C2CC=CCC2C(=O)N1SC(Cl)(Cl)Cl (stereo unspecified),inactive
7,N#CN,inactive
8,O=C1CCCCC1CN1CCCCC1 (stereo unspecified),inactive
9,CN1C2CCC1CC(OC(c1ccccc1)c1ccc(Cl)cc1)C2 (stereo unspecified),12.6 µM (active)
10,COC1=CC=C2[C@H]3Cc4ccc(OC)c5c4[C@@]2(CCN3C)[C@H]1O5,inactive
11,S=C=S,inactive
12,O=[N+]([O-])C(Br)(CO)CO,inactive
13,COc1ccc2c3c1O[C@H]1C(=O)CC[C@H]4[C@@H](C2)N(C)CC[C@]314,inactive
14,CC(=O)O[C@H]1CC[C@H]2[C@@H]3CCC4=CC(=O)CCC4=C3C=C[C@]12C,inactive
15,CCCCCCCCOC(=O)c1ccccc1C(=O)OCCCCCCCC,inactive
16,O=C1CCO1,inactive
17,O=C(CS(=O)C(c1ccccc1)c1ccccc1)NO (stereo unspecified),inactive
18,C=CCN1CC[C@]23c4c5ccc(O)c4O[C@H]2[C@@H](O)C=C[C@H]3[C@H]1C5,inactive
19,O=c1[nH]cc(N(CCCl)CCCl)c(=O)[nH]1,inactive
20,C/C(=C\c1csc(C)n1)[C@@H]1C[C@@H]2O[C@]2(C)CCC[C@H](C)[C@H](O)[C@@H](C)C(=O)C(C)(C)[C@@H](O)CC(=O)O1,0.0089 µM (active)
21,CCC(N)Cc1c[nH]c2ccccc12 (stereo unspecified),inactive
